The text below walks through data of the OligoGym collection.
Also: reference of the scale not given here.

The target of one assay is DPP9. Nature of the assay: pooled miR-30 sensor sort-seq; sequence = guide strand. Conditions: shRNA.
TCGCTGTGGAAGTCGTAGGAGG had a sensor-assay potency score (higher = more potent) of -1.41.

Take TAGCTGACCACGTAGAGGTGGT: the sensor-assay potency score (higher = more potent) was -0.544.

TAATGTGTCTACTTCTTCCACG had a sensor-assay potency score (higher = more potent) of 0.224.

As for ATGTCATGAACATTGATCCAGA, the sensor-assay potency score (higher = more potent) was -1.2.

ATGAACATTGATCCAGACGTTG displayed a sensor-assay potency score (higher = more potent) of -1.33.

TTATAAAAGAATAAGAATCGAC gave a sensor-assay potency score (higher = more potent) of -0.653.

TCTTCCTTTCTTCTAGCGCAGG displayed a sensor-assay potency score (higher = more potent) of -1.35.

On to TTATTCACCAGCTGCACCTGGG, for which the sensor-assay potency score (higher = more potent) was -0.396.

In the case of TAGAGGAGGGAGTTCTCTCGGC, the sensor-assay potency score (higher = more potent) is -0.587.

TTTGAAGGAGTTATTCACCAGC: the sensor-assay potency score (higher = more potent) was -0.354.

With TTAATGTGTCTACTTCTTCCAC, the sensor-assay potency score (higher = more potent) was -0.494.

The sequence AATACTGTGTCTCTCGTTGGGG showed a sensor-assay potency score (higher = more potent) of 0.209.

For another assay, the target named is DPPA5. The description is as above. The settings on record: shRNA.
Consider TAAACCACGACCTCGGTGAGGT, for which the sensor-assay potency score (higher = more potent) was -0.536.

Consider TGGAGCATCCACTTGGTCCGGA, for which the sensor-assay potency score (higher = more potent) was -0.524.

TTCGAGATCCGTCCGGGCCGAA: the sensor-assay potency score (higher = more potent) is -1.6.

Consider TTGAGCATCCCTCGCTCCTGGC, for which the sensor-assay potency score (higher = more potent) is -0.972.

ATGGACTGGAGCATCCACTTGG had a sensor-assay potency score (higher = more potent) of -0.436.

Take TTTCAGGTCTTCGGGAACTTTC: the sensor-assay potency score (higher = more potent) was -1.57.

TTTGAGCATCCCTCGCTCCTGG had a sensor-assay potency score (higher = more potent) of -0.61.

In the case of AGGGATTCGAGATCCGTCCGGG, the sensor-assay potency score (higher = more potent) is -0.916.

TGTAAGGGATTCGAGATCCGTC showed a sensor-assay potency score (higher = more potent) of -0.0102.

Regarding TTCGGGAACTTTCACCCACGGC, the sensor-assay potency score (higher = more potent) is -1.56.

TCTTCGGGAACTTTCACCCACG gave a sensor-assay potency score (higher = more potent) of -0.874.
